Assay results taken from PMC7862700, “An all-to-all approach to the identification of sequence-specific readers for epigenetic DNA modifications on cytosine”.

Legend:
Assay in all cases: DAPPL (digital affinity profiling via proximity ligation, sequencing); 10 mM Tris-HCl pH 7.5, 50 mM NaCl, 1 mM DTT, 4% glycerol, room temperature, 30 min; GST-TFs on glutathione beads, 16-mer random dsDNA library, 0.1% formaldehyde crosslink after washing; high values mean tight binding
FEV = biological target: T1, FEV (Homo sapiens, UniProt Q99581 1-238); conditions: protein: recombinant; tags: N-terminal GST; dsDNA, one strand shown
T1 sequence: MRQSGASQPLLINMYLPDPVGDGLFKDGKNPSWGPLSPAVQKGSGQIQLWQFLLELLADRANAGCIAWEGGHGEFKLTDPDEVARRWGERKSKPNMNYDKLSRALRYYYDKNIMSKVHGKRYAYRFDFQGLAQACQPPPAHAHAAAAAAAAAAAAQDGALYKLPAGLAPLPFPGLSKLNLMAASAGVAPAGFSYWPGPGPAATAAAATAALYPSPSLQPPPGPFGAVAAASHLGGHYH
Summary of the method: (§1)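 Binding signal is defined as a hexamer's read frequency for one factor over its frequency for the tag-only sample. To obtain reads, GST-fused human transcription factors were expressed in yeast, captured on glutathione beads, barcoded with DNA and pooled with that sample. Pools met 200 nmole of a 16-mer random double-stranded DNA library in Tris/NaCl/DTT/glycerol buffer for 30 min at room temperature before washing, 0.1% formaldehyde crosslinking, proximity ligation (BsaI/T4 ligase, 1 h, 37 °C), PCR and Illumina NextSeq500 sequencing.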

ETV5 = ETV5 (Homo sapiens, UniProt P41161 1-510); conditions: protein: recombinant; tags: N-terminal GST; dsDNA, one strand shown
Sequence of ETV5 (P41161 whole entry): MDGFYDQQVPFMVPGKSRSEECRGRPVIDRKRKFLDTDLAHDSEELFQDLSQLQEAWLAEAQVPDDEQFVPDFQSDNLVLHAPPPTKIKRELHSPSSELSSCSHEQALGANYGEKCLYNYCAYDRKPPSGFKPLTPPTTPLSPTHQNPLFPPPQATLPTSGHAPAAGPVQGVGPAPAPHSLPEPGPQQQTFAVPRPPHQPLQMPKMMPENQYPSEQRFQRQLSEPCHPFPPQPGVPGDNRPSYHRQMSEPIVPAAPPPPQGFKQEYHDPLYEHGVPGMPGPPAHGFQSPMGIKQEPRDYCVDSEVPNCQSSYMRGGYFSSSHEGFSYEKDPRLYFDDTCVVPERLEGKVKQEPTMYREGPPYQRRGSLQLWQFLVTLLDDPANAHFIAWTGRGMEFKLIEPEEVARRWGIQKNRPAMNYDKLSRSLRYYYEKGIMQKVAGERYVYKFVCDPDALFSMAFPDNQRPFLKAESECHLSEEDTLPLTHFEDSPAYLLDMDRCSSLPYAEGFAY
Summary of the method: as §1

HSF1 = HSF1 (Homo sapiens, UniProt Q00613 1-529); conditions: protein: recombinant; tags: N-terminal GST; chain copies: 3; dsDNA, one strand shown
Sequence of HSF1 (Q00613 whole entry): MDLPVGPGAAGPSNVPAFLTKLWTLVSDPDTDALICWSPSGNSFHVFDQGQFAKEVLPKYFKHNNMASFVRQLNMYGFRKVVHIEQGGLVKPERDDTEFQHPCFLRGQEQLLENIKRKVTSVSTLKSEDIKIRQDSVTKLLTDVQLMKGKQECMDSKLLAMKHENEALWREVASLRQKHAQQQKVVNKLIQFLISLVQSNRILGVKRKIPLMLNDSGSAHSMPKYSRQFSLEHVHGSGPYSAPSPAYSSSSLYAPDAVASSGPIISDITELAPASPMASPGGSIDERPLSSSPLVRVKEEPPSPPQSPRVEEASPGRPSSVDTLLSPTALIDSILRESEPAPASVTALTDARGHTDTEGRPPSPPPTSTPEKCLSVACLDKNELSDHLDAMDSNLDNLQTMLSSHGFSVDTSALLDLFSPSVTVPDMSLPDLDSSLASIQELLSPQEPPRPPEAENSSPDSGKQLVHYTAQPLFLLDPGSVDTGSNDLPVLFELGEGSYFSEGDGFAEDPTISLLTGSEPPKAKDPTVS
Summary of the method: as §1

SPIC = biological target: T2, SPIC (Homo sapiens, UniProt Q8N5J4 1-248); conditions: protein: recombinant; tags: N-terminal GST; dsDNA, one strand shown
T2 sequence: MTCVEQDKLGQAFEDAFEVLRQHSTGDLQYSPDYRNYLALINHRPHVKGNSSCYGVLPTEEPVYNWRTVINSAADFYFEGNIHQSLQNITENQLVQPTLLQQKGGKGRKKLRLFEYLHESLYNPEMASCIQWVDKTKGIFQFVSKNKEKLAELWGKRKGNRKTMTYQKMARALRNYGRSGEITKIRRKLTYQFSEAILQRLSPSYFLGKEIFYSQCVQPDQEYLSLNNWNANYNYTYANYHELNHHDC
Summary of the method: as §1

ELF4 = ELF4 (Homo sapiens, UniProt Q99607 1-663); conditions: protein: recombinant; tags: N-terminal GST; dsDNA, one strand shown
Sequence of ELF4 (Q99607 whole entry): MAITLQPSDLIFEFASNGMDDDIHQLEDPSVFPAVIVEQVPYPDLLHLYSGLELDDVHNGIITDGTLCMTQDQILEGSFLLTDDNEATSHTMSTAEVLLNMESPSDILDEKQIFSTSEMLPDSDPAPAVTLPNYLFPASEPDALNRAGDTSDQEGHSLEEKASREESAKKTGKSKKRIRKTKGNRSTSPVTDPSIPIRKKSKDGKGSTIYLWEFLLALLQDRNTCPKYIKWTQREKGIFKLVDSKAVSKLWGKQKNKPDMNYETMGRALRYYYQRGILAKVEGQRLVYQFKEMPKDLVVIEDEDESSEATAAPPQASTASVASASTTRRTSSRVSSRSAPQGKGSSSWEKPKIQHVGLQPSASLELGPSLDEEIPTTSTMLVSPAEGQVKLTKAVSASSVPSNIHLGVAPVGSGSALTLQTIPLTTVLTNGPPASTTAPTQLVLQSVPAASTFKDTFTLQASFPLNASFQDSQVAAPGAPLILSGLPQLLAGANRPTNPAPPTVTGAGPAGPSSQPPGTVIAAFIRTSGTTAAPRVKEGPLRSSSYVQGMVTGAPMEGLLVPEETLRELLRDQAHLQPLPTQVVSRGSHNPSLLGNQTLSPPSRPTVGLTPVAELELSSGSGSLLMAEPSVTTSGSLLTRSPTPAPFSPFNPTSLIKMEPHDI
Summary of the method: as §1

ELK4 = biological target: T3, ELK4 (Homo sapiens, UniProt P28324-2 1-405); conditions: protein: recombinant; tags: N-terminal GST; dsDNA, one strand shown
T3 sequence: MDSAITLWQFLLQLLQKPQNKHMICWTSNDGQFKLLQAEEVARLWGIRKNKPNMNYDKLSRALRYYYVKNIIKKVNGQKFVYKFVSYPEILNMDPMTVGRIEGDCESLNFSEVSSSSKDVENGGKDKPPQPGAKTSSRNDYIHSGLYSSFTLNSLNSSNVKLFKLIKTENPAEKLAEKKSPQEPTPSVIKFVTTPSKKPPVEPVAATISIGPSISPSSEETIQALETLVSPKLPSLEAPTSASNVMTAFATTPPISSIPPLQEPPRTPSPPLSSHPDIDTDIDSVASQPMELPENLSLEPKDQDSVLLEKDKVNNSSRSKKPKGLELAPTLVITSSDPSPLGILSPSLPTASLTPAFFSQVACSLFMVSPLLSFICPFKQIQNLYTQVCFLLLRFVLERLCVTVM
Summary of the method: as §1

ETV2 = biological target: T4, ETV2 (Homo sapiens, UniProt O00321 1-342); conditions: protein: recombinant; tags: N-terminal GST; dsDNA, one strand shown
T4 sequence: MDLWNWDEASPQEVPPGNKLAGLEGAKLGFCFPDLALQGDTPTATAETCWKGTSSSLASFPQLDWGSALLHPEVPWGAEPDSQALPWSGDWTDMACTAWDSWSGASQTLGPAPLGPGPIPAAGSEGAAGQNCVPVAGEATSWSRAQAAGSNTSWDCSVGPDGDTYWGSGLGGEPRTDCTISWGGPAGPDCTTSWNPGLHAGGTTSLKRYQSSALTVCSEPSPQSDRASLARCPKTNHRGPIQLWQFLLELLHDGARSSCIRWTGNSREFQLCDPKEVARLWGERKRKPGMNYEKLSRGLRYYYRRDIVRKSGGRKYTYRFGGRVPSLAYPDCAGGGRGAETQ
Summary of the method: as §1

ELF3 = biological target: T5, ELF3 (Homo sapiens, UniProt P78545 1-371); conditions: protein: recombinant; tags: N-terminal GST; dsDNA, one strand shown
T5 sequence: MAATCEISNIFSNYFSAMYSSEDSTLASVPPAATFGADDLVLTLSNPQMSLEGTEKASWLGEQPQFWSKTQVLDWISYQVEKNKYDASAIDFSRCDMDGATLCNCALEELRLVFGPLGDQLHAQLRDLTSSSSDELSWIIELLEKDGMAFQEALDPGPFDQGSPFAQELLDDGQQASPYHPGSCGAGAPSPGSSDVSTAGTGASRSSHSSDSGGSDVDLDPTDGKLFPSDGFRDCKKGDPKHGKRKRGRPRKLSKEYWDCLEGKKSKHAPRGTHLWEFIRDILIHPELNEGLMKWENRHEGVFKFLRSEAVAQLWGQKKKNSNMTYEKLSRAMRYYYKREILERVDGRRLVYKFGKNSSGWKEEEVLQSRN
Summary of the method: as §1

CRX = CRX (Homo sapiens, UniProt O43186 1-299); conditions: protein: recombinant; tags: N-terminal GST; dsDNA, one strand shown
Sequence of CRX (O43186 whole entry): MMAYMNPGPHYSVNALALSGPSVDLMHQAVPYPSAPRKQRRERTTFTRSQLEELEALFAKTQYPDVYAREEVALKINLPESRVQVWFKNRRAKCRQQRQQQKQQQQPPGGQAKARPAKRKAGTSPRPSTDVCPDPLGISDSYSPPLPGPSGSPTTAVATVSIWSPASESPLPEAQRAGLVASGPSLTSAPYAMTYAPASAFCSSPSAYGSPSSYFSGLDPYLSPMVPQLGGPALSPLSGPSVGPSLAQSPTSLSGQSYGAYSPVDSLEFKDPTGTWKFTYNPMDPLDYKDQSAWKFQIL
Summary of the method: as §1

ETV1 = ETV1 (Homo sapiens, UniProt P50549 1-477); conditions: protein: recombinant; tags: N-terminal GST; dsDNA, one strand shown
Sequence of ETV1 (P50549 whole entry): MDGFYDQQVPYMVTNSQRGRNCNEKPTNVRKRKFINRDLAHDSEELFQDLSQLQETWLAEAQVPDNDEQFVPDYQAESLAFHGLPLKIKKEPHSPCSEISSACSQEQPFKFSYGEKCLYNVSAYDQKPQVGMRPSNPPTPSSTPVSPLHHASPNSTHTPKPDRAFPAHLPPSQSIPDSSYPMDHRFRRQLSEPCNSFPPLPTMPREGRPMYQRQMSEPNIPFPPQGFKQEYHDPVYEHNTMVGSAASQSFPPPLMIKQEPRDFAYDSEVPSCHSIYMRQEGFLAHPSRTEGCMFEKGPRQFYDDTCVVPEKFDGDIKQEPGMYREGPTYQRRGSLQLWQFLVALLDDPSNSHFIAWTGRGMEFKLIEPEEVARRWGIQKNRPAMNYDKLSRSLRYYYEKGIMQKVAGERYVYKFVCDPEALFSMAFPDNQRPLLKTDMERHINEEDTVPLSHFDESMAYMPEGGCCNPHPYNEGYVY
Summary of the method: as §1

ERF = biological target: T6, ERF (Homo sapiens, UniProt P50548 1-548); conditions: protein: recombinant; tags: N-terminal GST; dsDNA, one strand shown
T6 sequence: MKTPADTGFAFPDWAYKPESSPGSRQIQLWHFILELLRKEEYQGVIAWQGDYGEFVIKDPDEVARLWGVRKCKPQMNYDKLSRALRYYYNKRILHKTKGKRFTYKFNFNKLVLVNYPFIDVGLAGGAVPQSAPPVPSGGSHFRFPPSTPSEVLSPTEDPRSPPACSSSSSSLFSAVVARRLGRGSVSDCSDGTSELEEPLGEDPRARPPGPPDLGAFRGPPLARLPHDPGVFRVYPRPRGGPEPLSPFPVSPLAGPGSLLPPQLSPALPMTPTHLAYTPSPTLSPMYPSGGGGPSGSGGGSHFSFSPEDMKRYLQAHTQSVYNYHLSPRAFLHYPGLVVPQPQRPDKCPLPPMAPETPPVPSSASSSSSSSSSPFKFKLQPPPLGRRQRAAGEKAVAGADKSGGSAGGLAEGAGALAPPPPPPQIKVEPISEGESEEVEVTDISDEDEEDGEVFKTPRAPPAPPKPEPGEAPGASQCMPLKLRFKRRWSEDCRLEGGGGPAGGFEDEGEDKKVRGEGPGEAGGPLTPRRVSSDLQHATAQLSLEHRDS
Summary of the method: as §1

ETV3L = biological target: T7, ETV3L (Homo sapiens, UniProt Q6ZN32 1-361); conditions: protein: recombinant; tags: N-terminal GST; dsDNA, one strand shown
T7 sequence: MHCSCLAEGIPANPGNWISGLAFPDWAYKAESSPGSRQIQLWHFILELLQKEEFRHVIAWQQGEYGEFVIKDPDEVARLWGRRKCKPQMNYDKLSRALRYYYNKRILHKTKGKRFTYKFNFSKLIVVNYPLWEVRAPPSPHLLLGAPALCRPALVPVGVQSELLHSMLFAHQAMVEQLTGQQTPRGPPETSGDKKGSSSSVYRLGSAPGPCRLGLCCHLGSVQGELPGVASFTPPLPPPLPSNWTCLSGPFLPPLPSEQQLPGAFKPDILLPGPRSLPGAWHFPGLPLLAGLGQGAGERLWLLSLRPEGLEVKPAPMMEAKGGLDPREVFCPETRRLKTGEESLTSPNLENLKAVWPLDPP
Summary of the method: as §1

ETS2 = biological target: T8, ETS2 (Homo sapiens, UniProt P15036 1-469); conditions: protein: recombinant; tags: N-terminal GST; dsDNA, one strand shown
T8 sequence: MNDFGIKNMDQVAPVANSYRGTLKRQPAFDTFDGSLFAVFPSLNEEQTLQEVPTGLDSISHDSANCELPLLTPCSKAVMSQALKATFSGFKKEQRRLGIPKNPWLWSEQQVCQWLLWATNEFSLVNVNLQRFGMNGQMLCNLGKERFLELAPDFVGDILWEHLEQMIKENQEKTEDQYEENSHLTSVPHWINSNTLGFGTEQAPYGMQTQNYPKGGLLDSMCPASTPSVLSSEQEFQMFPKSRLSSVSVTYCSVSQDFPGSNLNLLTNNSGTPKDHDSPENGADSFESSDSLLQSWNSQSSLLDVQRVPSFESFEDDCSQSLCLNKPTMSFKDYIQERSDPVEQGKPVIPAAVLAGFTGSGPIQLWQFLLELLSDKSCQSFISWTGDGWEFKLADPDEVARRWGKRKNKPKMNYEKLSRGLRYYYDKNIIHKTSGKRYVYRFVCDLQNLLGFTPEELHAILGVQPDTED
Summary of the method: as §1

SPDEF = biological target: T9, SPDEF (Homo sapiens, UniProt O95238 1-335); conditions: protein: recombinant; tags: N-terminal GST; dsDNA, one strand shown
T9 sequence: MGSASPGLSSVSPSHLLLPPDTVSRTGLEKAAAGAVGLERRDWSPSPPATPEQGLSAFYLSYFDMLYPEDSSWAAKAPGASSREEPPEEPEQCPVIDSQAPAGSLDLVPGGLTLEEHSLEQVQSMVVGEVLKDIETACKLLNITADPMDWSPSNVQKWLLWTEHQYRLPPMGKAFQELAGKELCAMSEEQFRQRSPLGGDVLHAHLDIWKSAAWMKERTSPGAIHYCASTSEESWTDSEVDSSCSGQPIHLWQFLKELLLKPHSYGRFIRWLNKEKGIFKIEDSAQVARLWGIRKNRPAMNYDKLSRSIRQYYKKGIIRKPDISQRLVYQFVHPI
Summary of the method: as §1

ETV7 = biological target: T10, ETV7 (Homo sapiens, UniProt Q9Y603 1-341); conditions: protein: recombinant; tags: N-terminal GST; dsDNA, one strand shown
T10 sequence: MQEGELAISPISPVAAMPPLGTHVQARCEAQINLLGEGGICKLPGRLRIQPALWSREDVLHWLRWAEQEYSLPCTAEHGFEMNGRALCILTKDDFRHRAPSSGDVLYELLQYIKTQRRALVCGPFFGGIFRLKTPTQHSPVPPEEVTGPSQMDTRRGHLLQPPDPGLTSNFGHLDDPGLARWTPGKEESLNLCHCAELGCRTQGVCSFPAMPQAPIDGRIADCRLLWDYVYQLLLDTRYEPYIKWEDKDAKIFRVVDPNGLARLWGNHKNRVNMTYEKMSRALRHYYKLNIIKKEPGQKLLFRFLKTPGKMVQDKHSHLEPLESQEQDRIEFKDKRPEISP
Summary of the method: as §1

ELF5 = biological target: T11, ELF5 (Homo sapiens, UniProt Q9UKW6-2 1-255); conditions: protein: recombinant; tags: N-terminal GST; dsDNA, one strand shown
T11 sequence: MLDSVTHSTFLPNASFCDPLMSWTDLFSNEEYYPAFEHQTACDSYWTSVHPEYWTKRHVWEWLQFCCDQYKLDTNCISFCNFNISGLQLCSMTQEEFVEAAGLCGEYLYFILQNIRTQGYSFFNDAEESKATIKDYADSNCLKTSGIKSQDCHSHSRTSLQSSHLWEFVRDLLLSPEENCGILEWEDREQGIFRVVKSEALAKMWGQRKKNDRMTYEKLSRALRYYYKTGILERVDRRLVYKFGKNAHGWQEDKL
Summary of the method: as §1

ETV3 = biological target: T12, ETV3 (Homo sapiens, UniProt P41162-2 1-143); conditions: protein: recombinant; tags: N-terminal GST; dsDNA, one strand shown
T12 sequence: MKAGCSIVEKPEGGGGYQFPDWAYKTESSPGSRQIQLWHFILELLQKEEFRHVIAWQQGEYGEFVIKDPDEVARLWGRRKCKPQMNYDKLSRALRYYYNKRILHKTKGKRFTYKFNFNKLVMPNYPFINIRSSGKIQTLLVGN
Summary of the method: as §1

ETV6 = ETV6 (Homo sapiens, UniProt P41212 1-452); conditions: protein: recombinant; tags: N-terminal GST; dsDNA, one strand shown
Sequence of ETV6 (P41212 whole entry): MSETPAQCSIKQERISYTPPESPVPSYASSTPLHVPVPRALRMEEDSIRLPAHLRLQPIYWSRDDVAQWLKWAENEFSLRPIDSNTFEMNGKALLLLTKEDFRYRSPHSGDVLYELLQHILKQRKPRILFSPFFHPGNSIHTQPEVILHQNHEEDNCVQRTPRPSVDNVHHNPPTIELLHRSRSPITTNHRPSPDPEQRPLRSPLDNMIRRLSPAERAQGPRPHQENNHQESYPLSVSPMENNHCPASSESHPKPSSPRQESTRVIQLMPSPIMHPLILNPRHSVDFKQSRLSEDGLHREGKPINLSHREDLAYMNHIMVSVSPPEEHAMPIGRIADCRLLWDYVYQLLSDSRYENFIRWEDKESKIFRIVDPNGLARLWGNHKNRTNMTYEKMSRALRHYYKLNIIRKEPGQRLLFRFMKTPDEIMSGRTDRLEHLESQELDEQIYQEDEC
Summary of the method: as §1

ACCCTC
binding signal (FEV): 1.15 fold enrichment (6-mer frequency, TF over GST control) | binding signal (ETV5): 1.2 fold enrichment (6-mer frequency, TF over GST control) | binding signal (HSF1): 1.11 fold enrichment (6-mer frequency, TF over GST control) | binding signal (SPIC): 1.24 fold enrichment (6-mer frequency, TF over GST control) | binding signal (ELF4): 1.25 fold enrichment (6-mer frequency, TF over GST control) | binding signal (ELK4): 1.01 fold enrichment (6-mer frequency, TF over GST control) | binding signal (ETV2): 1.15 fold enrichment (6-mer frequency, TF over GST control) | binding signal (ELF3): 1.12 fold enrichment (6-mer frequency, TF over GST control) | binding signal (CRX): 1.11 fold enrichment (6-mer frequency, TF over GST control) | binding signal (ETV1): 1.14 fold enrichment (6-mer frequency, TF over GST control) | binding signal (ERF): 1.19 fold enrichment (6-mer frequency, TF over GST control) | binding signal (ETV3L): 1.08 fold enrichment (6-mer frequency, TF over GST control) | binding signal (ETS2): 1.19 fold enrichment (6-mer frequency, TF over GST control) | binding signal (SPDEF): 1.11 fold enrichment (6-mer frequency, TF over GST control) | binding signal (ETV7): 1.13 fold enrichment (6-mer frequency, TF over GST control) | binding signal (ELF5): 1.06 fold enrichment (6-mer frequency, TF over GST control) | binding signal (ETV3): 1.16 fold enrichment (6-mer frequency, TF over GST control) | binding signal (ETV6): 1.12 fold enrichment (6-mer frequency, TF over GST control)
